Here are results for 39 molecules from PubChem BioAssay (NCI).

About 83,000 compounds went through this panel and 20% of them were active in at least one assay; those are over-represented in the sample as a whole.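 Cells were grown in 96-well plates and exposed to the test compound at a single concentration for 48 hours; results are reported as percent growth, with values below 10 considered active.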 Calls of active or inactive are those of the source.

The first experiment deals with EKVX NSCLC. Nature of the experiment: NCI-60 one-dose screen, 48 h (100 = growth as untreated, 0 = no growth, -100 = all killed). The following applies: 10 µM unless noted.
Turning to `COc1ccccc1-c1nc2ccc3[nH]ncc3c2c2c1CCCC2`, the growth is 44.3% (inactive).
Turning to `O=c1ccc2nc(-c3ccccc3)nn(-c3ccccn3)c-2c1`, the growth is 109% (inactive).
For the molecule `Nc1ncc(-c2ccc3ncnc(N4CCc5cc(F)c(Cl)cc54)c3c2)cc1C=O`, the growth is 4.02% (active).
In the case of `C#Cc1ccc(NC(=O)Cc2ccc(/C=C/C(=O)c3nccn3C)cc2)cc1`, the growth was 78.4% (inactive).
`CCCCN(CCC#N)C(N)=O`: the growth was 101% (inactive).
As for `COc1ccc(-c2cn(Cc3ccc4c(Br)cc(Br)c(O)c4n3)nn2)cc1`, the growth was 84.2% (inactive).
The same measure, in the same setting: the value for `CCc1ccc(Cc2cnc(NC(=O)c3cc(C)oc3C)s2)cc1` was 39.6% (inactive).
For `COc1cc(/C=C/c2cc(/C=C/c3ccc(O)c(OC)c3)n(C(=O)Nc3ccc(C)cc3C)n2)ccc1O`, the growth is -14.7% (active).
As to `Clc1nc(N2CCC[N+]3(CC2)CC[N+]2(CCCNCC2)CC3)nc(N2CCC[N+]3(CC2)CC[N+]2(CCCNCC2)CC3)n1` (stereo not drawn), the growth was 108% (inactive).
For the molecule `O=S(=O)(Nc1ccc(Br)cc1)c1ccc(-c2cnc(C3CC3)o2)cc1`, the growth was 53% (inactive).
In the case of `O=C1N/C(=N/N=C(c2ccccc2)c2ccccc2)S/C1=C\c1ccc(Br)cc1`, the growth is 101% (inactive).
Consider `COc1cc(OCc2cccc(-c3ccc4c(c3)OCCO4)c2C)cc(OC)c1C=O`, for which the growth is 53.7% (inactive).
The same measure, in the same setting: the result for `COC(=O)c1c(C)nc(C)c2c1C(=O)C(Br)=C(NCCCCO)C2=O` reads 62.2% (inactive); that for `COc1ccc(CNc2c3ccccc3nc3ccccc23)cc1OC`, 15.2% (inactive); that for `COc1cc(/C=C/C(=O)c2ccc(-n3cc(CN4CCN(c5cc6c(cc5F)c(=O)c(C(=O)O)cn6C5CC5)CC4)nn3)cc2)cc(OC)c1OC`, 80.8% (inactive).
For the molecule `CCCCCC(C)(O)C(C(=O)O)c1ccccc1` (stereo not drawn), the growth was 104% (inactive).
For the molecule `C[C@@H]1N=C(c2ccc(Cl)cc2Cl)Nc2nc3ccccn3c2C1=O`, the growth was 82.5% (inactive).
Consider `O=C(Nc1ccccc1)Nc1ccccc1CNc1nc(Nc2ccc(OCCN3CCCC3)cc2)ncc1Cl`, for which the growth was 85.8% (inactive).
Same read-out and setting: the result for `COc1ccc(S(=O)(=O)N(C)c2oc(-c3ccc(Cl)cc3)nc2C#N)cc1` reads 86.8% (inactive).
Same read-out and setting: the value for `COc1cccc(C(=O)Nc2cccc(NC(=O)c3ccccn3)c2)c1` was 94.1% (inactive); that for `CS(=O)(=O)c1ccc(/C(=N/NC(N)=S)c2ccc(F)cc2)cc1` was 92.5% (inactive); that for `CSc1nc(N)c2c(n1)NC(c1ccccc1)C1CCc3ccccc3C1=N2` (stereo not drawn) was 40.9% (inactive).
Same read-out and setting: the value for `COc1cccc(CNc2nnc(C)c(C)n2)c1O` was 104% (inactive).
For `COc1ccc(NC(=O)CSc2oc(-c3ccccc3)nc2S(=O)(=O)c2ccc(Cl)cc2)c(OC)c1`, the growth was 74.7% (inactive).
On to `O=C(c1ccc(F)cc1)C1CCN(CCn2c(=O)[nH]c3ccccc3c2=O)CC1`, for which the growth is 89.3% (inactive).
Consider `CC(=O)OCC(=O)O[C@@H]1C[C@]2(C(C)C)O[C@@]1(C)[C@@H]1CC[C@@H](C)[C@H]1[C@@H]2OC(=O)/C=C/c1ccccc1`, for which the growth was 68.9% (inactive).
The same measure, in the same setting: the value for `O=C(Nc1ncc(Cc2ccccc2)s1)c1cc(-c2ccccc2)nc2ccccc12` was 98.1% (inactive); that for `O=c1cc(-c2nccc3c2[nH]c2ccccc23)c2cc(Cl)ccc2o1` was 62.1% (inactive).
Consider `O=C(CN1C(=O)NC2NC(=O)NC21)N/N=C/c1cccc([N+](=O)[O-])c1` (stereo not drawn), for which the growth is 102% (inactive).
Same read-out and setting: the value for `CCCCCCCCCCCCCC[n+]1ccc2c(C)c3c(c(C)c2c1)c1cc(O)ccc1n3CC` was -34.5% (active).
On the same count and under the same terms, the result for `C=C(C)[C@@H]1CCC[C@]2(C(=O)OC)CC[C@]3(C)[C@@H](CC[C@@H]4[C@@]5(C)CCCNC(C)(C)[C@@H]5CC[C@]43C)[C@@H]12` reads 88.2% (inactive); that for `COc1cc2c(cc1-c1c(C)noc1C)ncc1nc(C3CCOCC3)n(C3CCC(OC(F)F)CC3)c12` (stereo not drawn), 60.9% (inactive); that for `O=C1CCC(C(=O)N/N=C/c2ccc([N+](=O)[O-])cc2)N1` (stereo not drawn), 102% (inactive).
For the molecule `COc1cc(C(=O)/C=C/c2c(-c3cccs3)nc3sc(C)cn23)cc(OC)c1OC`, the growth is 13.4% (inactive).
Regarding `O=C(NS(=O)(=O)c1ccccc1)n1cc(-c2ccncc2)c(-c2cc(O)cc(Cl)c2)n1`, the growth is 107% (inactive).
The same measure, in the same setting: the value for `COC(CCP(=O)(c1ccccc1)c1ccccc1)(C(=O)c1ccccc1)c1ccccc1` (stereo not drawn) was 59.2% (inactive); that for `Cn1nc(-c2ccc(Cl)cc2)nc2c(=O)n(C)c(=O)nc1-2` was -31.2% (active).
In the case of `CC1(C)CCC[C@]23C(=O)O[C@](O)(C(=O)C4=C[C@@](C)(/C=C/CCCc5ccc6ccc7cccc8ccc5c6c78)CC[C@@]42O)[C@@H]13`, the growth was -84.9% (active).
Regarding `COc1ccc(C2=C/C(=C\c3ccccc3O)C(=O)N2Cc2ccccc2)cc1`, the growth was 82.1% (inactive).

Another experiment concerns SN12C renal. The experiment is described as above. Conditions: 10 µM unless noted.
In the case of `COc1ccccc1-c1nc2ccc3[nH]ncc3c2c2c1CCCC2`, the growth is 80.5% (inactive).
As for `O=c1ccc2nc(-c3ccccc3)nn(-c3ccccn3)c-2c1`, the growth is 93.1% (inactive).
As for `Nc1ncc(-c2ccc3ncnc(N4CCc5cc(F)c(Cl)cc54)c3c2)cc1C=O`, the growth was 12.9% (inactive).
Same read-out and setting: the value for `C#Cc1ccc(NC(=O)Cc2ccc(/C=C/C(=O)c3nccn3C)cc2)cc1` was 68% (inactive); that for `CCCCN(CCC#N)C(N)=O` was 106% (inactive).
Regarding `COc1ccc(-c2cn(Cc3ccc4c(Br)cc(Br)c(O)c4n3)nn2)cc1`, the growth was 100% (inactive).
The same measure, in the same setting: the result for `CCc1ccc(Cc2cnc(NC(=O)c3cc(C)oc3C)s2)cc1` reads 45.1% (inactive); that for `COc1cc(/C=C/c2cc(/C=C/c3ccc(O)c(OC)c3)n(C(=O)Nc3ccc(C)cc3C)n2)ccc1O`, 0.467% (active).
On the same count and under the same terms, the result for `Clc1nc(N2CCC[N+]3(CC2)CC[N+]2(CCCNCC2)CC3)nc(N2CCC[N+]3(CC2)CC[N+]2(CCCNCC2)CC3)n1` (stereo not drawn) reads 93.7% (inactive); that for `O=S(=O)(Nc1ccc(Br)cc1)c1ccc(-c2cnc(C3CC3)o2)cc1`, 33.8% (inactive).
Turning to `O=C1N/C(=N/N=C(c2ccccc2)c2ccccc2)S/C1=C\c1ccc(Br)cc1`, the growth is 98% (inactive).
On the same count and under the same terms, the result for `COc1cc(OCc2cccc(-c3ccc4c(c3)OCCO4)c2C)cc(OC)c1C=O` reads 68.2% (inactive); that for `COC(=O)c1c(C)nc(C)c2c1C(=O)C(Br)=C(NCCCCO)C2=O`, 61.7% (inactive); that for `COc1ccc(CNc2c3ccccc3nc3ccccc23)cc1OC`, 22.5% (inactive).
Same read-out and setting: the result for `COc1cc(/C=C/C(=O)c2ccc(-n3cc(CN4CCN(c5cc6c(cc5F)c(=O)c(C(=O)O)cn6C5CC5)CC4)nn3)cc2)cc(OC)c1OC` reads 58.8% (inactive).
`CCCCCC(C)(O)C(C(=O)O)c1ccccc1` (stereo not drawn): the growth was 97.8% (inactive).
Take `C[C@@H]1N=C(c2ccc(Cl)cc2Cl)Nc2nc3ccccn3c2C1=O`: the growth is 75.8% (inactive).
Still for that read-out and setting: the value for `O=C(Nc1ccccc1)Nc1ccccc1CNc1nc(Nc2ccc(OCCN3CCCC3)cc2)ncc1Cl` was 57.8% (inactive); that for `COc1ccc(S(=O)(=O)N(C)c2oc(-c3ccc(Cl)cc3)nc2C#N)cc1` was 88.4% (inactive); that for `COc1cccc(C(=O)Nc2cccc(NC(=O)c3ccccn3)c2)c1` was 98.8% (inactive).
As to `CS(=O)(=O)c1ccc(/C(=N/NC(N)=S)c2ccc(F)cc2)cc1`, the growth was 96.5% (inactive).
The same measure, in the same setting: the result for `CSc1nc(N)c2c(n1)NC(c1ccccc1)C1CCc3ccccc3C1=N2` (stereo not drawn) reads 65.7% (inactive); that for `COc1cccc(CNc2nnc(C)c(C)n2)c1O`, 96.7% (inactive).
The same measure, in the same setting: the result for `COc1ccc(NC(=O)CSc2oc(-c3ccccc3)nc2S(=O)(=O)c2ccc(Cl)cc2)c(OC)c1` reads 75.8% (inactive).
Turning to `O=C(c1ccc(F)cc1)C1CCN(CCn2c(=O)[nH]c3ccccc3c2=O)CC1`, the growth was 105% (inactive).
Take `CC(=O)OCC(=O)O[C@@H]1C[C@]2(C(C)C)O[C@@]1(C)[C@@H]1CC[C@@H](C)[C@H]1[C@@H]2OC(=O)/C=C/c1ccccc1`: the growth was 20.3% (inactive).
Consider `O=C(Nc1ncc(Cc2ccccc2)s1)c1cc(-c2ccccc2)nc2ccccc12`, for which the growth is 104% (inactive).
Still for that read-out and setting: the result for `O=c1cc(-c2nccc3c2[nH]c2ccccc23)c2cc(Cl)ccc2o1` reads 62.4% (inactive); that for `O=C(CN1C(=O)NC2NC(=O)NC21)N/N=C/c1cccc([N+](=O)[O-])c1` (stereo not drawn), 96.5% (inactive); that for `CCCCCCCCCCCCCC[n+]1ccc2c(C)c3c(c(C)c2c1)c1cc(O)ccc1n3CC`, -74.9% (active).
`C=C(C)[C@@H]1CCC[C@]2(C(=O)OC)CC[C@]3(C)[C@@H](CC[C@@H]4[C@@]5(C)CCCNC(C)(C)[C@@H]5CC[C@]43C)[C@@H]12`: the growth is 92.1% (inactive).
Turning to `COc1cc2c(cc1-c1c(C)noc1C)ncc1nc(C3CCOCC3)n(C3CCC(OC(F)F)CC3)c12` (stereo not drawn), the growth was 79.8% (inactive).
As to `O=C1CCC(C(=O)N/N=C/c2ccc([N+](=O)[O-])cc2)N1` (stereo not drawn), the growth was 103% (inactive).
For the molecule `COc1cc(C(=O)/C=C/c2c(-c3cccs3)nc3sc(C)cn23)cc(OC)c1OC`, the growth is 29% (inactive).
The same measure, in the same setting: the result for `O=C(NS(=O)(=O)c1ccccc1)n1cc(-c2ccncc2)c(-c2cc(O)cc(Cl)c2)n1` reads 100% (inactive).
Still for that read-out and setting: the result for `COC(CCP(=O)(c1ccccc1)c1ccccc1)(C(=O)c1ccccc1)c1ccccc1` (stereo not drawn) reads 96.7% (inactive).
Still for that read-out and setting: the value for `Cn1nc(-c2ccc(Cl)cc2)nc2c(=O)n(C)c(=O)nc1-2` was -72.5% (active); that for `CC1(C)CCC[C@]23C(=O)O[C@](O)(C(=O)C4=C[C@@](C)(/C=C/CCCc5ccc6ccc7cccc8ccc5c6c78)CC[C@@]42O)[C@@H]13` was -94.4% (active).
Turning to `COc1ccc(C2=C/C(=C\c3ccccc3O)C(=O)N2Cc2ccccc2)cc1`, the growth was 95.8% (inactive).
